From PubChem
Spn MK inh – S. pneumoniae mevalonate kinase inhibition; purified MK, PK/LDH-coupled NADH absorbance 340 nm; inhibition, % at 10 µM; 65,000 tested, 0.48% active;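 active = ranked among the strongest by inhibition in the single 10 µM screen, a fixed top-ranked set picked for dose follow-up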
Spn DPM-DC inh – inhibitors of Streptococcus pneumoniae diphosphomevalonate decarboxylase; purified DPM-DC, PK/LDH coupled NADH fluorescence; calls only at 10 µM; 65,000 tested, 0.49% active;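 active = the 320 compounds with the highest percent inhibition in the single-dose primary screen, excluding strongly autofluorescent ones, cut at about 32% in these data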;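 note: kinetic rate of NADH fluorescence loss reporting ADP formed by the decarboxylase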
NADH enzymes – inhibition of NAD/NADH coupling enzymes, library profiling | coupled PK/LDH NADH assays, four targets | IC50, µM (doses to about 10 µM), for the others: at the top dose inhibition | 65,000 tested, 0.02% active | AID 774;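 active = single-dose screening hits from any of four coupled enzyme assays that gave an IC50 when retested across doses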;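 note: the DPM-DC format reads NADH fluorescence rather than 340 nm absorbance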
PMK inhibit – inhibitors of Streptococcus pneumoniae phosphomevalonate kinase | purified PMK, PK/LDH-coupled NADH absorbance 340 nm | inhibition, % at 10 µM | 65,000 tested, 0.49% active;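 active = top-ranked compounds by inhibition in the single 10 µM screen, taking a fixed number of the strongest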;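 note: 0% = full reaction with DMSO carrier and 100% = background rate without enzyme reaction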
Active calls of the source: *; i = inactive; . = not tested or not shown; + = active, no number; [ ] = remark or other dose. Compounds with a hit are over-represented: about 1.3% of the library has one in this group of screens.

SMILES	Spn MK inh	Spn DPM-DC inh	NADH enzymes	PMK inhibit
Cc1cccc(C)c1N1CCN(S(=O)(=O)c2ccc(F)cc2)CC1	5	i	5%	10
Oc1ccc(-c2n[nH]c(=S)n2Cc2ccccc2)cc1	+	i	3%	0
COc1ccc(N2CC(C(=O)NCCCN3CCOCC3)CC2=O)cc1 (stereo not drawn)	51*	i	17%	0
Nc1nc(C2CC2)c(Sc2sc(N)nc2C2CC2)s1	0	i	4%	12
CCOC(=O)C1CCCCN1Cc1ccc(F)c(Br)c1 (stereo not drawn)	45*	i	15%	0
CC1CCCN(S(=O)(=O)c2ccc(S(=O)(=O)N3CCCN(Cc4ccccc4)C3)cc2)C1 (stereo not drawn)	3	i	3%	6
Cc1cc(C)c2c(n1)nn1c(N3CCN(c4ccccn4)CC3)cc(C)nc21	9	i	12%	10
CN(C)c1ccc(-c2nn3c(-c4ccccc4Cl)nnc3s2)cc1	6	.	3%	0
O=C(Nc1nnc(CC(=O)N2CCCC2)s1)c1cnccn1	4	i	4%	7
CC(C)c1cc(NC(=O)CSc2nnc(-c3ccccc3F)n2C)on1	3	i	5%	12
CC1(C)CC(=O)c2cc(OCC(=O)N3CCN(c4ccccc4F)CC3)ccc2O1	4	+[may fluoresce]	6%	26*
COCCNC(=O)C(C#N)c1nc2ccccc2nc1N1CCCCCC1 (stereo not drawn)	5	+	20%	10
CCN(CC)S(=O)(=O)c1cc(Br)ccc1OC	9	i	3%	0
O=C(c1n[nH]c(=O)c2ccccc12)N1CCN(C2c3ccccc3-c3ccccc32)CC1	1	i	12%	29*
CCOC(=O)c1ccc(N2C(=O)C(O)=C(C(C)=O)C2c2ccc(O)c(OC)c2)cc1 (stereo not drawn)	5	i	4%	7
Clc1c(-c2nnc3n2CCCCC3)sc2ccccc12	0	i	5%	14
CC(C)CC(=O)NCC(C)NC(=O)CC(C)C (stereo not drawn)	8	+	17%	10
CCOC(=O)C1CCCN(Cc2ccccc2C)C1 (stereo not drawn)	42*	i	14%	0
COCCCn1c(SCC(=O)NCc2ccco2)nc2sc3c(c2c1=O)CCC3	66*	i	22%	1
CCc1c(C)c2ccc(O)c(CN(C)C)c2oc1=O	12	.	6%	0
O=C(Cn1ncc2c(=O)oc3ccccc3c21)NCCN1CCN(c2ccccc2F)CC1	9	i	6%	3
COc1cccc(NC(=O)N(Cc2cc3cc(C)cc(C)c3[nH]c2=O)CC2COCCO2)c1 (stereo not drawn)	9	i	3%	0
COc1ccccc1N1CCN(C(c2cccs2)c2nnnn2C2CCCC2)CC1 (stereo not drawn)	5	i	4%	8
CN(C)c1nc2c(c(=O)[nH]c(=O)n2C)n1Cc1ccccc1Br	2	i	6%	10
CC(=O)N1CCC(N2CCN(c3ccccc3F)CC2)CC1	32	i	23%	36*
SMILES	Spn MK inh	Spn DPM-DC inh	NADH enzymes	PMK inhibit
O=C(CCn1cccc1)NCCc1ccc(Cl)cc1	1	i	3%	9
CCNc1cc2n(c(=O)n1)CCc1cc(OC)c(OC)cc1-2	1	i	6%	0
CCN(CC)c1nc2ccccc2n2cnnc12	3	+	18%	18
CCc1ccc(NC(=O)c2ccc3c(c2)C(=O)N(Cc2ccco2)C3=O)cc1	3	i	1%	1
NC(=O)C1CCN(C(c2ccccc2Cl)c2nnnn2Cc2ccc3c(c2)OCO3)CC1 (stereo not drawn)	7	i	11%	14
CCCOc1ccc(C2C(=O)N(C3CCCCC3)CC(=O)N2CCCOCC)cc1OC (stereo not drawn)	0	i	9%	26*
CCSc1nc2c(cnn2-c2ccc(C)c(C)c2)c(=O)[nH]1	2	i	2%	4
Cc1ccc(C(=O)c2cc3c(cc2N)OCCO3)cc1	0	i	9%	27*
CCCCNc1nc2c(c(=O)n(C)c(=O)n2C)n1CCC	4	i	10%	26*
CCOC(=O)CSc1nnc(CNC(=O)c2cc(OCC)c(OCC)c(OCC)c2)n1C	0	i	5%	14
COC(=O)c1cn(-c2ccccc2)nc1C(=O)OC	2	i	5%	19*
O=C1CN(C(=O)COC(=O)C2=COCCO2)c2ccccc2N1	56*	i	26%	23
COc1cc(OC)cc(C(=O)N2CCN(C(=O)c3cccc(F)c3)CC2)c1	9	i	6%	8
CC(=O)N1CCc2cc(S(=O)(=O)NC3CCCc4ccccc43)ccc21 (stereo not drawn)	0	i	9%	27*
CCS(=O)(=O)N1CCN(C(C)CCc2ccccc2)CC1 (stereo not drawn)	42*	i	15%	2
O=C(c1c(F)cccc1F)N1CCN(c2ccccc2F)CC1	3	i	3%	5
CCOc1ccccc1C(=O)NCC(=O)OCC(=O)c1ccc2c(c1)OCCO2	0	i	9%	26*
COc1cccc(CN2CCN(C(=O)c3cccc(F)c3)CC2)c1	51*	i	17%	0
CC1CCN(C(=O)CSc2nc3ccccc3[nH]2)CC1	1	i	3%	32*
COc1cc(-c2nc3cnccc3n2C)cc(OC)c1OC	0	+	20%	19
COc1ccc(-c2nnc(SCC(=O)NC(C)c3ccccc3)o2)cc1OC (stereo not drawn)	4	i	3%	4
O=C(CSc1nc2sc3c(c2c(=O)n1-c1ccccc1)CCCC3)NCc1ccco1	10	i	11%	12
Cc1ccccc1CN1CCN(S(=O)(=O)c2ccc(F)cc2)CC1	30	+	28%	1
O=C(NC1CCCCC1)c1cc2nc(-c3ccco3)cc(C(F)(F)F)n2n1	15	.	4%	2
Cc1cc2c(cc(C(=O)NCc3cccnc3)n2Cc2ccc(Cl)cc2)o1	6	i	3%	12
SMILES	Spn MK inh	Spn DPM-DC inh	NADH enzymes	PMK inhibit
CC(=NCc1ccco1)c1c(O)n(C2CCCCC2)c(=O)[nH]c1=O	13	i	8%	10
CC(C)=CCCC(C)NC(=O)NC1CCCCC1 (stereo not drawn)	3	i	2%	10
CCOc1cc(C(=O)NCc2nnc(SCC(=O)OC)n2C)cc(OCC)c1OCC	0	i	12%	12*
COCCn1nnnc1CN(Cc1cccnc1)Cc1cc2cc(OC)ccc2[nH]c1=O	0	+	8%	13
COc1ccc(S(=O)(=O)N(CCCN2CCCC2=O)Cc2cc3cc(C)c(C)cc3[nH]c2=O)cc1	8	i	10%	14
Cc1nn(-c2ccccc2)c(C)c1NS(=O)(=O)c1ccccc1	10	i	7%	9
O=C(Nc1ccc(N2CCCCC2)cc1)c1cccnc1	2	+	17%	8
COc1cc(CN2CCN(c3cccc(C)c3C)CC2)cc(Br)c1O	29	i	11%	5
CN(C)C(=O)N1CCC(C(=O)NCc2cccs2)CC1	0	+	22%	22
